# Laboratory results published in ChEMBL document CHEMBL3988442, “University of Dundee, Small-Polar-MMV Screening Library” (2021).
# Among all 69,000 compounds or so, about 1,000 (1.4%) showed an effect of 50% or more. The entries come from a sample that favours strong results as a whole.
# Tested on: Leishmania donovani
# Assay: Leishmania intramacrophage assay
# Format: functional, organism-based
# Design: scale not given: in the data most compounds retested in dose-response had high values
compound,measurement,setting,value
Cl.Clc1ccccc1CN1CCc2nc(C3CCCNC3)ncc2C1 (stereo unspecified),Percent Effect,"30.3 µM, […]",6.249%
Clc1ccccc1C1(c2ccnc(C3CCCC3)n2)CCNCC1,Percent Effect,"30.3 µM, […]",99.4%
OC1(CN2CCC(Cc3ncccn3)CC2)CCOCC1,Percent Effect,"30.3 µM, […]",5.693%
Clc1ccccc1C1(c2ccnc(CC3CC3)n2)CCNCC1,Percent Effect,"30 µM, 30.03 µM",93.39%
Cn1cc(-c2cnc(N3CCOCC3)nc2)cc1C(=O)N1CCCC1,Percent Effect,"30.3 µM, […]",13.22%
O=C(NCc1ccccc1-n1cccn1)N1CCC(N2CCCC2)C1 (stereo unspecified),Percent Effect,30 µM,13.6%
O=S(=O)(NC1=NCN(CCc2ccccc2)CN1)c1ccc(F)cc1,Percent Effect,"30.3 µM, […]",1.728%
CCc1cc(C(=O)N2CCC(C3CCN(c4ncccn4)CC3)C2)on1 (stereo unspecified),Percent Effect,"30.3 µM, […]",4.034%
Cc1nc(NCCc2ccccc2)cc(C(=O)N2CCOCC2)n1,Percent Effect,"30.3 µM, […]",21.35%
CCn1c(-c2ccccc2)nn(CC(=O)NCCc2c[nH]cn2)c1=O,Percent Effect,"30.3 µM, […]",22.36%
Cc1cc(=O)c(C(=O)N(C)Cc2ccc(Cl)c(F)c2)c[nH]1,Percent Effect,"30.3 µM, […]",24.44%
Cc1cnn(C2CCCN(C(=O)c3cn4ccccc4n3)C2)c1 (stereo unspecified),Percent Effect,30 µM,-3.479%
CCNC(=O)CN1CCN(Cc2nc3c(F)cccc3n2CC)CC1,Percent Effect,30 µM,25.75%
Cn1cc(CCCN2CCN(Cc3cccc(O)c3)CC2)cn1,Percent Effect,"30.3 µM, […]",7.791%
Cc1nc(C)c(C)c(NCc2cnn3cccnc23)n1,Percent Effect,"30.3 µM, […]",15.17%
Cc1ccc(O)c(CNc2cccc(CN3CCSCC3)c2)n1,Percent Effect,"30.3 µM, […]",6.923%
Cc1nc(CN2C(=O)CCC23CCN(Cc2cccn2C)CC3)cs1.O=C(O)C(F)(F)F.O=C(O)C(F)(F)F,Percent Effect,"30.3 µM, […]",2.496%
N#CCCN(CC1CCOC1)Cn1ccc(-c2ccccc2)n1 (stereo unspecified),Percent Effect,"30.3 µM, […]",16.63%
CC(C)c1n[nH]c(C(=O)NC(C)c2ccncc2)c1Br (stereo unspecified),Percent Effect,30 µM,13.54%
CC(C)c1n[nH]c(C(=O)Nc2ccncc2)c1Br,Percent Effect,"30 µM, 30.03 µM",62.71%
COc1ccncc1NC(=O)c1[nH]nc(C(C)C)c1Br,Percent Effect,"30.3 µM, […]",16.78%
OC1COCCN(Cc2cc(-c3ccccc3OC(F)(F)F)no2)C1 (stereo unspecified),Percent Effect,"30.3 µM, […]",-21.47%
N[C@@H]1CCN(Cc2cc(-c3ccccc3OC(F)(F)F)no2)C[C@H]1O,Percent Effect,"30.3 µM, […]",12.53%
NC1CCCCN(Cc2cc(-c3ccccc3OC(F)(F)F)no2)C1 (stereo unspecified),Percent Effect,"30.3 µM, […]",99.07%
COc1ccc(C)cc1CN1CCC(c2cc3ncccc3cn2)CC1.Cl,Percent Effect,"30.3 µM, […]",41.3%
CS(=O)(=O)N1CCC(C(=O)Nc2nnc(C(F)(F)F)[nH]2)CC1,Percent Effect,"30.3 µM, […]",1.048%
COC[C@@H]1CCCN1C(=O)c1cc(-c2ccc(OC)cc2)n[nH]1,Percent Effect,"30.3 µM, […]",15.18%
CN1CCC(N(Cc2ccco2)S(=O)(=O)c2ccc(Br)cc2Cl)CC1,Percent Effect,"30.3 µM, […]",87.02%
Cc1nnc(CN(C)S(=O)(=O)c2ccc(Br)cc2Cl)n1C,Percent Effect,"30.3 µM, […]",25.06%
CN1CCC(N(Cc2ccco2)S(=O)(=O)c2cc(Br)ccc2Br)CC1,Percent Effect,"30.3 µM, […]",95.6%
CN(Cc1nnc2n1CCC2)S(=O)(=O)c1cc(Br)ccc1Br,Percent Effect,"30.3 µM, […]",22.5%
CN1CCC(N(Cc2ccco2)S(=O)(=O)c2ccc(Cl)cc2)CC1,Percent Effect,"30.3 µM, […]",24.1%
O=c1cc(CN(Cc2ccco2)C2CC2)nc2ccc(Br)cn12,Percent Effect,"30.3 µM, […]",12.01%
Cc1ccc(NCCCNC(=O)C2CCCN(Cc3ccco3)C2)nc1 (stereo unspecified),Percent Effect,"30.3 µM, […]",-17.24%
Cc1nc(CN(C)c2nccc(C(F)(F)F)n2)cs1,Percent Effect,"30.3 µM, […]",5.886%
Cc1cnn(CCNc2nc(C)cc(N(C)C)n2)c1,Percent Effect,"30.3 µM, […]",-24.91%
CC(C)c1ccc(/C=C/CC(=O)NC2CCN(C(N)=O)CC2)cc1,Percent Effect,"30.3 µM, […]",-5.908%
COCCN1CCC(NC(=O)C/C=C/c2ccc(C(C)C)cc2)CC1,Percent Effect,"30.3 µM, […]",51.69%
CC(C)c1ccc(/C=C/CC(=O)NC2CCN(C(N)=O)C2)cc1 (stereo unspecified),Percent Effect,"30.3 µM, […]",6.492%
O=C(CC1CC1)N1CCN(Cc2ccncc2)c2ncccc2C1.O=C(O)C(F)(F)F.O=C(O)C(F)(F)F,Percent Effect,"30.3 µM, […]",-1.398%
CCc1cc(C(=O)N2CCC3(CCCN(CC4CC4)C3=O)C2)cs1 (stereo unspecified),Percent Effect,"30.3 µM, […]",12.28%
NC(=O)C1CN(Cc2c(O)ccc3oc4c(c23)CCCC4)CCO1 (stereo unspecified),Percent Effect,"30.3 µM, […]",24.24%
O=C1NCCCc2c1oc1ccc(O)c(CN3CCOCC3)c21,Percent Effect,"30.3 µM, […]",56.93%
Oc1ccc2oc3c(c2c1CN1CCOCC1)CCCC3,Percent Effect,"30.3 µM, […]",27.1%
Cc1nc(CNCC2CN(C)CCO2)cs1 (stereo unspecified),Percent Effect,"30 µM, 30.03 µM",33.12%
CN1CCOC(CNCc2csc(C3CCCC3)n2)C1 (stereo unspecified),Percent Effect,30 µM,13.96%
CN1CCOC(CNCc2csc(C3CCCCC3)n2)C1 (stereo unspecified),Percent Effect,30 µM,56.43%
COc1ccc(CN2C[C@@H]3CC[C@H](C2)N(Cc2snnc2C)C3)cc1,Percent Effect,"30.3 µM, […]",-20.42%
CN(C)S(=O)(=O)NCC1(c2ccccc2Br)CC1,Percent Effect,"30.3 µM, […]",-4.461%
CS(=O)(=O)NCC1(c2ccccc2Br)CC1,Percent Effect,"30.3 µM, […]",-0.01271%
NS(=O)(=O)NCC1(c2ccccc2Br)CC1,Percent Effect,"30.3 µM, […]",94.29%
